HSF1 inhib – HSF1 inhibitors in luciferase reporter cells, primary screen, cell-based, NIH3T3, luminescence. NIH3T3-HGL HSE-luciferase, MG132-induced, luminescence 8 h; hits give low values. hit rate 0.77% among 300,000. activity change, negative = inhibition, % at 7.5 µM (by protocol). AID 2098, 2009;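 active = more than half of replicate wells show activity change below -50%, luminescence cut by over half; inconclusive = some wells, but at most half, below -50%; inactive = no replicate well below -50%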;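 note: luciferase reports HSF-1 transcriptional activity via heat shock element; 0% = median of DMSO wells and -100% = zero luminescence signal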
HSF-1 act – HSF-1 activators, primary screen, NIH3T3-HGL cells, MG132 stress, luminescence, single point; NIH3T3-HGL HSF-1 luciferase reporter, 8 h; 100% = twice DMSO control signal; activation, % at 9 µM; hit rate 1.7% among 300,000; AID 504408, 2011;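 active = mean replicate activation of at least 50% with a set share of replicates each reaching 50%; inconclusive = only one of those two conditions met; inactive = mean below 50% and too few replicates reaching it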;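 note: 0% = median of the neutral control wells and 100% = twice that signal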
Wnt act – Wnt/beta-catenin pathway activators, primary screen, cell-based, plate reader, single point. Wnt/beta-catenin reporter cell assay, activator. activation, % at 9.35 µM. hit rate 1.2% among 300,000; in the data active = activation above about 30%, passing the limit was not always enough; inconclusive = no clear call, values can overlap the other calls;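 note: 0% = neutral control wells and 100% = positive control wells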
esBAF inh – Bmi1 luciferase reporter increase in mESCs, primary screen, esBAF inhibitor project, mouse ES cells, Bmi1 luciferase knock-in, single point; hit rate 2% among 350,000; 24 h; 100% = twice the neutral-well signal; reporter increase, % at 12.5 µM; in the data active = activation above about 40%; inconclusive = no clear call, values can overlap the other calls;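 note: 0% = median of the plate's neutral control wells and 100% = double that signal; a rise in the Bmi1 reporter signal indicates esBAF inhibition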
MITF TRPM1 HTS – activators of MITF-driven TRPM1 promoter reporter, primary screen, cell-based, SK-MEL-5, luciferase, single point | activation, % at 12.5 µM | SK-MEL-5 TRPM1-promoter luciferase, 24 h; % of positive control, neutral wells = 0 | hit rate 0.75% among 300,000 | AID 588334, 2011;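 active = mean activation of at least 80% with every replicate also reaching 80%; inconclusive = mean reaches 80% but some replicate falls short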;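 note: 0% = neutral control wells and 100% = parthenolide positive control wells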
Active calls of the source: *; u = inconclusive; x = no result shown; ! = not active in a repeat. Hits are enriched below; roughly 3.8% of the tested compounds scored in any of these assays.

SMILES | HSF1 inhib | HSF-1 act | Wnt act | esBAF inh | MITF TRPM1 HTS
c1ccn(-c2ccc(-c3ccn[nH]3)cc2)c1 | 0 | -5 | 9 | x | 93*
Cc1nc(C)c(-c2csc(Nc3ccc(C(=O)O)c(O)c3)n2)s1 | 1 | -1 | 1 | -2 | 5
CCn1c(O)c(N=NC(=O)CNC(=O)c2ccco2)c2ccccc21 | x | x | 0 | x | -17
CC1(C(=O)OCC(=O)c2c[nH]c3ccccc23)CC1(Cl)Cl (stereo unspecified) | 7 | 20 | x | 46* | 96*
C[C@@H]1CCCCO[C@@H](CN(C)Cc2ccc(C(=O)O)cc2)[C@@H](C)CN([C@@H](C)CO)C(=O)c2cc(NS(=O)(=O)c3ccc(Cl)cc3)ccc2O1 | x | x | x | 3 | x
O=C(O)CSc1c2ccccc2cc2ccccc12 | -12 | -17 | 6 | 14 | x
c1ccc(-c2nc3ccccc3s2)nc1 | 31 | 58* | 59*! | 11 | 58
CC1CCC(NC(=O)C(=O)Nc2ccc3c(c2)OCO3)CC1 (stereo unspecified) | 21 | 34 | 32* | 56* | 63
C[C@H](CO)N1C[C@H](C)[C@@H](CN(C)C(=O)c2ccccc2)OCCCC[C@H](C)Oc2ccc(NC(=O)Nc3cccc4ccccc34)cc2C1=O | x | x | x | 6 | x
COc1ccccc1-c1ccc([C@H]2[C@@H](CO)N3CCCCN(Cc4ccncc4)C[C@H]23)cc1 | x | x | x | -6 | x
COc1ccc(C2C(C(C)=O)=C(O)C(=O)N2c2ccc(C)cc2)cc1 (stereo unspecified) | 16 | 61* | 6 | 7 | x
O=C(/C=C/c1ccc(O)c(O)c1)c1ccccc1O | 76 | 92* | 47* | x | 65
CCCCCn1nc(C)c(/C=N/NC(=O)c2ccoc2C)c1C | 13 | 7 | x | 62* | 51
O=C(C[C@@H]1CC[C@@H](NC(=O)Nc2ccc(F)cc2)[C@H](CO)O1)NCc1cccc(F)c1 | x | x | x | 1 | x
C[C@@H]1CN([C@H](C)CO)S(=O)(=O)c2ccc(-c3ccc(C#N)cc3)cc2O[C@@H]1CN(C)CC1CC1 | x | x | x | 1 | x
CCCC(=O)Nc1ccc2c(c1)C(=O)N(C)C[C@@H](OC)[C@@H](C)CN(Cc1ccc(-c3ccccn3)cc1)[C@H](C)CO2 | x | x | x | 12 | x
CCCCn1c(-c2ccoc2C)n[nH]c1=S | -2 | 3 | 43* | 7 | x
Cc1cc(C)c(C#N)c(SCC(=O)Nc2ccc3c(c2)OCO3)n1 | 13 | 24 | 42* | 19 | 25
Brc1ccc(-c2ccc(/C=N/Nc3nc4ccccc4[nH]3)o2)cc1 | 203 | 163* | -6 | u | 62
COC(=O)N=Nc1c(O)[nH]c2ccc(Br)cc12 | 1 | 6 | 53* | -15 | -12
Cc1cc(C(=O)Cn2nc(C(=O)O)c3ccccc3c2=O)c(C)n1CC(F)(F)F | -13 | -10 | -2 | 44* | u
Cc1cccc(NC(=O)CCSc2ccccc2)c1C | 27 | 40 | 52* | x | 16
Cc1cc(CN(C)C(=O)c2ccc3nc(Cc4ccccc4F)oc3c2)on1 | 13 | 34 | 18 | x | 98*
CCc1ccc2[nH]c(O)c(N=Nc3nc(-c4ccccc4)cs3)c2c1 | -89* | -91 | x | x | -6
CSc1nc2ccc(NC(=O)c3ccc(=O)[nH]c3)cc2s1 | -1 | -3 | -2 | 1 | -8
SMILES | HSF1 inhib | HSF-1 act | Wnt act | esBAF inh | MITF TRPM1 HTS
C[C@@H]1CCCCO[C@@H](CN(C)Cc2ccc(C(F)(F)F)cc2)[C@@H](C)CN([C@@H](C)CO)C(=O)c2cc(NC(=O)C3CCCCC3)ccc2O1 | x | x | x | 2 | x
CN1C(=O)c2cc(NC(=O)c3ccccc3)ccc2OC[C@@H]2O[C@@H](CC(=O)NCC3CC3)CC[C@H]21 | x | x | x | 4 | x
c1ccc(-n2cnnc2SCc2cn3ccccc3n2)cc1 | -9 | 3 | x | -1 | -1
Cc1ccc(NCc2ccccc2O)cc1 | -1 | -12 | x | 49* | 56
CC(=O)Nc1nc(COc2ccc3ccccc3c2)cs1 | 23 | 43 | 55* | 31 | 65
COc1ccc(NC(=S)N(Cc2ccc(N(C)C)cc2)Cc2ccco2)cc1 | 68 | 91* | x | x | 6
CO[C@@H]1CN(C)C(=O)c2cc(NC(=O)Nc3ccccc3)ccc2OC[C@@H](C)NC[C@@H]1C | x | x | x | 3 | x
COc1cc(Cl)ccc1OCc1cc(C(=O)N(C)C2CCOC2)no1 (stereo unspecified) | 12 | 34 | 1 | 55* | 66
COc1ccc(CCNC(=O)COC(=O)/C=C/c2ccc3c(c2)OCO3)cc1 | x | x | -3 | 47* | 14
CCOc1ccc2oc(C(=O)NNC(=O)c3ccccc3O)c(C)c2c1 | 7 | 7 | -4 | 48* | 5
COc1cccc(-c2cnc(C(O)c3ccc(F)cc3)[nH]2)c1 (stereo unspecified) | x | x | 2 | 56* | x
C[C@H]1CN([C@@H](C)CO)S(=O)(=O)c2ccc(C#CC3(O)CCCC3)cc2O[C@@H]1CN(C)C(=O)c1ccncc1 | x | x | x | 4 | x
O=C(CSCc1ccccc1Cl)Nc1ccc2c(c1)OCCO2 | 1 | -10 | -5 | -24 | 135*
C=CCn1c(-c2cccs2)nc2nc3ccccc3nc21 | -3 | 26 | 4 | 46* | 9
O=C(NCc1ccc(Cl)cc1)c1cnn2ccccc12 | 28 | 36 | 9 | 60* | 96*
C[C@H](NC(=O)C[C@H]1C[C@@H]2c3cc(NC(=O)Nc4ccc(C(F)(F)F)cc4)ccc3O[C@@H]2[C@H](CO)O1)c1ccccc1 | x | x | x | 15 | x
C[C@@H](NC(=O)C[C@H]1C=C[C@@H](NC(=O)C2CCOCC2)[C@H](CO)O1)c1ccccc1 | x | x | x | -1 | x
C[C@H]1CN([C@@H](C)CO)C(=O)c2cc(NS(=O)(=O)c3ccc(F)cc3)ccc2O[C@@H]1CN(C)C | x | x | x | -2 | x
CC(=O)COc1ccc(-c2csnn2)cc1 | 1 | 4 | 10 | x | 37
COCCN1Cc2cccc(C(=O)Nc3ccc(C)cc3)c2C1=O | 3 | 19 | 1 | -10 | 11
CO[C@@H]1CN(C)C(=O)c2cc(NS(=O)(=O)c3ccc(Oc4ccccc4)cc3)ccc2OC[C@H](C)NC[C@@H]1C | x | x | x | 0 | x
COc1cc(Cl)c(C)cc1NC(=O)CSc1ccc(C)cc1 | 38 | 80* | -3 | x | -14
Cc1ccc(C(=O)c2sc3nsc(C)c3c2N)cc1 | 33 | 61* | x | x | 47
O=C(Nc1ccccn1)c1ccc(NC(=O)c2ccco2)cc1 | 30 | 48 | x | 17 | 86*
COc1ccc(OC(=O)c2c(C)nn(-c3ccccc3)c2C)cc1 | 22 | 45 | 29 | 71* | 71
O=C1CCCN1CCNC(=S)Nc1ccccc1 | -3 | 2 | -1 | -5 | 7
CS(=O)(=O)Nc1ccc2c(c1)[C@@H]1C[C@@H](CC(=O)NCc3ccccc3F)O[C@H](CO)[C@@H]1O2 | x | x | x | 2 | x

From PubChem BioAssay
